Consider 45 compounds from PubChem BioAssay AID720709 (National Center for Advancing Translational Sciences (NCATS), 2013).

In all, about 360,000 compounds went through this assay and about 520 (0.14%) were called active. Another 3% or so got no clear call; they are omitted. The list comes from a sample in which actives are over-represented; it also holds similar structures and randomly drawn compounds. A number with no mark means an inactive call. Calls follow the shape of the dose curve; as a rule, active = well fitted inhibition curve with a large enough effect; inconclusive = small, poorly fitted or top-dose-only effect; inactive = no such curve, though single readings can be large or run the other way.
Potency is read from the fitted curve at half-maximal effect.

The target of this assay is Rap guanine nucleotide exchange factor 3 (Homo sapiens) (UniProt O95398). Kind of assay: qHTS for Antagonist of cAMP-regulated guanine nucleotide exchange factor 3 (EPAC1): primary screen. Also: nearly all actives have a fitted effect of over 50% in size.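 As to activity change, negative = inhibition: plate controls were vehicle for no effect and positive control for full effect.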 The settings on record: EPAC1 GEF assay, Rap1b-BODIPY-GDP exchange fluorescence; series mostly up to 115 µM; activity change, negative = inhibition: at the top concentration. An excerpt: In multi-cellular eukaryotic organisms, the effects of cAMP are transduced by two ubiquitously-expressed intracellular cAMP receptors, the classic protein kinase A/cAMP-dependent protein kinase (PKA/cAPK) and the more recently discovered exchange protein directly activated by cAMP/cAMP-regulated guanine nucleotide exchange factor (EPAC/cAMP-GEF). Both PKA and EPAC are ubiquitously expressed in all tissues, and an increase in intracellular cAMP levels will lead to the activation of both PKA and EPAC. Therefore, careful dissections of the individual role and relative contribution of EPAC and PKA within the overall cAMP signaling in various model systems are critical for further elucidating the mechanism of cAMP signaling. To date no EPAC-specific antagonists and agonist, as well as isoform-specific agonists have been reported, and developing EPAC-specific pharmacological probes to determine the physiological functions that EPAC play in the overall cAMP-mediated signaling remains a major challenge within the research field. Furthermore, identified regulators of EPAC may lead to new mechanism-based therapeutic strategies specifically targeting the EPAC / cAMP-signaling components as EPAC has been implicated to play important roles in major human pathological conditions such as diabetes, heart disease, and cancer. This qHTS will be used to screen the Molecular Libraries Small Molecule Repository (MLSMR) as a concentration-titration series using the NCGC unique quantitative screening (qHTS) platform to find inhibitors for EPAC1. In addition, this assay will also be used as a counterscreen for the EPAC2 qHTS. This fluorescent based assay is developed and validated for EPAC1 that measures exchange using EPAC effector Rap1 complex with BODIPY-GDP, a GDP analog with a tethered fluorophores. Inhibitors are identified by monitoring the change in fluorescence signal as the exchanged free BODIPY-GDP has a reduced fluorescence compared to Rap1-bound BODIPY-GDP. Decrease in signal (inhibition) is the desired outcome for the EPAC1 antagonist while no activity in this assay is desired for the EPAC2 antagonist counterscreen. de Rooij, J., Zwartkruis, F. J., Verheijen, M. H., Cool, R. H., Nijman, S. M., Wittinghofer, A., and Bos, J.L. (1998) Nature 396, 474-477 [2] Kawasaki, H., Springett, G. M., Mochizuki, N., Toki, S., Nakaya, M., Matsuda, M., Housman, D. E., and Graybiel, A. M. (1998) Science 282, 2275-2279 NIH Chemical Genomics Center [NCGC] NIH Molecular Libraries Probe Centers Network [MLPCN] MLPCN Grant: NS066510 Assay Submitter (PI): Xiaodong Cheng, The University of Texas, Medical Branch
Rap guanine nucleotide exchange factor 3 (Homo sapiens), sequence (O95398 whole entry, looked up): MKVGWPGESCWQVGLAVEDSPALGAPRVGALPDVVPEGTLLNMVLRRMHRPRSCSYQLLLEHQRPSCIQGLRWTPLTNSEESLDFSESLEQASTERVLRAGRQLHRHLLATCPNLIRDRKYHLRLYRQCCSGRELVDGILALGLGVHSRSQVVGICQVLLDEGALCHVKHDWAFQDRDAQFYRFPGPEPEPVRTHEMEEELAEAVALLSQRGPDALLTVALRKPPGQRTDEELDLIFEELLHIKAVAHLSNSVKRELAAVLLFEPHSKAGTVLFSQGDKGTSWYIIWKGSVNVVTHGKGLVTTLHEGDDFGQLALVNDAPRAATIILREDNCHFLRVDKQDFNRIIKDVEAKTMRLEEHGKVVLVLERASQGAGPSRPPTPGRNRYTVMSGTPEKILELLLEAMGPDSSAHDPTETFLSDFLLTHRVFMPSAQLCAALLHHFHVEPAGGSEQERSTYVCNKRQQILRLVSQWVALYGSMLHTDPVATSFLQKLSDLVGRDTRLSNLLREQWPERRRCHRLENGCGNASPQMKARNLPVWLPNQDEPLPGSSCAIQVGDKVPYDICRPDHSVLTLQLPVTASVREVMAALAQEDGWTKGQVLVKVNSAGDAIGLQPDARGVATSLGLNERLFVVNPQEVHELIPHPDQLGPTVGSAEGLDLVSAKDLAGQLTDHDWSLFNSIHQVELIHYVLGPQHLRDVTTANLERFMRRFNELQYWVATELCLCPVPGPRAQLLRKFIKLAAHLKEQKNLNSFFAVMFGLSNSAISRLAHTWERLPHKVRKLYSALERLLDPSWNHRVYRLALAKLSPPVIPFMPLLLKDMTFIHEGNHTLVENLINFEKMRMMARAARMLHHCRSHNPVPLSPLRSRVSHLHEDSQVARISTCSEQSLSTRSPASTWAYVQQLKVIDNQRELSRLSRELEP
Briefly, three uL of reagents (100 nM EPAC1, 250 nM RAP1B-BODIPY-GDP, 50 uM GDP) were dispensed into a 1536-well Greiner black solid-bottom medium binding assay plate. Controls and test compounds (23 nL) were transferred to the plate via a Kalypsys pin tool equipped with a 1536-pin array. The plates were centrifuged at 1,000 rpm for 15 seconds followed by 5 minute incubation at room temperature. The assay plates were read at 5 minute intervals for 30 minutes in the ViewLux plate reader using 480nm excitation and 540nm emission filters. The results were normalized to the […] positive control ATA and DMSO.
(In general: In qHTS, concentration-response curves come from the screen itself.)
Regarding `CCCCNC(=O)C[C@@H]1C[C@@]2(C(=O)OCC)CCC=C2N(Cc2cccc3ccccc23)C1=O`, the “activity change, negative = inhibition” value is 5.54%.

For the compound `O=C(NC1CCCC1)C1c2ccccc2OCC(=O)N1Cc1ccccc1` (stereo not given), the “activity change, negative = inhibition” value was -15.9%.

For `CC1(C)OC(=O)C2=C(C[C@@H](C3CCCC3)O[C@@H]2c2ccc(Cl)cc2)O1`, the “activity change, negative = inhibition” value is -10.6%.

For `CC(C)(C)NC(=O)C(CCc1ccccc1)n1c(=O)c(-c2ccccc2)nc2ccccc21` (stereo not given), the “activity change, negative = inhibition” value is -7.46%.

With `CC1(C(=O)NCc2ccccc2)CSCC(=O)N1CCCn1ccnc1` (stereo not given), the “activity change, negative = inhibition” value is 0.234%.

`Oc1c(Cl)cc(Cl)c(Cl)c1Cc1c(O)c(Cl)cc(Cl)c1Cl`: the Potency is 70.8 µM (active).

With `CCOC(=O)N1CCN(C(=O)C[C@@H]2C[C@@]3(C(=O)OC)CCCCC=C3N(CCC3=CCCCC3)C2=O)CC1`, the “activity change, negative = inhibition” value is -16.7%.

Consider `N#Cc1ccc(-c2nc3c(Cl)cc(C(F)(F)F)cn3c2Cc2ccccc2C(F)(F)F)cc1`, for which the “activity change, negative = inhibition” value is -5.26%.

Regarding `COCCNC(=O)C1C(=O)Nc2ccccc2C(=O)N1c1ccc2c(c1)OCCO2` (stereo not given), the “activity change, negative = inhibition” value was -13.8%.

Consider `CCOc1ccc(CC(=O)Nc2ccc(S(=O)(=O)Nc3cc(C)on3)cc2)cc1OCC`, for which the “activity change, negative = inhibition” value was 4.44%.

Consider `CN(C)S(=O)(=O)c1cccc(C(=O)OCC(=O)N2CCCC2=O)c1`, for which the “activity change, negative = inhibition” value was -1.48%.

Consider `CCOC(=O)[C@]12CCCC=C1N(CCC1=CCCCC1)C(=O)[C@H](CC(=O)N1CCN(C(=O)c3ccco3)CC1)C2`, for which the “activity change, negative = inhibition” value was 1.32%.

Take `Cc1cccc(C)c1NC(=O)C(c1cccc(F)c1)N1CCN(C)CC1` (stereo not given): the “activity change, negative = inhibition” value is 6.48%.

Take `Fc1cccc(Cc2c(-c3ccc(Cl)cc3)nc3ccc(Cl)cn23)c1`: the “activity change, negative = inhibition” value was -25.5%.

On to `O=C(C[C@H]1CC[C@@H](NC(=O)c2ccncc2)[C@@H](CO)O1)NCC1CC1`, for which the “activity change, negative = inhibition” value was -10.8%.

On to `CC(C)C[C@@H]1Cc2[nH][nH]c(=O)c2[C@H](CCc2ccccc2)O1`, for which the “activity change, negative = inhibition” value is -20%.

For `CCOc1ccc(Br)cc1S(=O)(=O)Nc1ccc(S(=O)(=O)Nc2cc(C)on2)cc1`, the Potency is 39.8 µM (active).

`C#CCOCCOCCOCCNc1nc(N2CCN(C(=O)C([C@@H](C)O)n3cc([C@@H](N)CCCCN)nn3)CC2)nc(N2CCN(C(=O)[C@H](CCCCN)n3cc(CN)nn3)CC2)n1` (stereo not given in full): the “activity change, negative = inhibition” value is 11%.

Take `Nc1[nH]c(C(=O)c2ccccc2)c(-c2ccncc2)c1C(=O)NCc1cccc2ccccc12`: the “activity change, negative = inhibition” value is 7.33%.

Regarding `CSCCC(C(=O)NC(C)(C)C)n1c(-c2ccccc2)nc2ccccc21` (stereo not given), the “activity change, negative = inhibition” value is 5.22%.

As to `COc1ccc(OC)c(CN2C(=O)CCC2(C)c2nnnn2Cc2ccccc2)c1` (stereo not given), the “activity change, negative = inhibition” value was 38.3%.

As for `CCCCCc1c(-c2ccc(OC)c(OC)c2)ncn1CCc1ccccc1OC`, the “activity change, negative = inhibition” value is -9.08%.

Take `CCOc1ccc(C(=O)Nc2ccc(S(=O)(=O)Nc3cc(C)on3)cc2)cc1`: the “activity change, negative = inhibition” value was -4.54%.

Consider `COc1ccc(C2=NN(C(=O)c3ccccc3C(=O)O)C(c3ccccc3O)C2)cc1` (stereo not given), for which the “activity change, negative = inhibition” value is 1.95%.

As to `CC(=O)OCC(C)n1c(=O)c2ccccc2n1C(C)=O` (stereo not given), the “activity change, negative = inhibition” value was 14.3%.

For `COc1ccc(C(C(=O)NCc2ccccc2)n2c(=O)c(-c3ccccc3)nc3ccccc32)cc1` (stereo not given), the “activity change, negative = inhibition” value was -4.62%.

As for `CC1=C(C(=O)N(C(C)C)C(C)C)CC(CC(=O)NCCCCc2ccccc2)C(=O)N1CCC1=CCCCC1` (stereo not given), the “activity change, negative = inhibition” value was -21.9%.

Turning to `COc1ccc(NC(=O)C(c2ccncc2)n2c(=O)c(-c3cc4ccccc4[nH]3)nc3ccccc32)cc1` (stereo not given), the “activity change, negative = inhibition” value was -8.06%.

As to `C#CCNC(=O)C[C@@H]1C[C@@]2(C(=O)OCC)CCCC=C2N(Cc2ccco2)C1=O`, the “activity change, negative = inhibition” value was -7.54%.

In the case of `Nc1nc2c(Br)ccc(Br)c2cc1C(=O)NCCc1ccccc1`, the “activity change, negative = inhibition” value was -1.34%.

`CCOC(=O)c1ccc(-c2ccc3ncnc(N(C)Cc4sccc4C)c3c2)o1`: the “activity change, negative = inhibition” value is -20.6%.

Turning to `CCCCn1nnnc1C(c1cc2ccccc2o1)N(C)Cc1ccc(Cl)c(Cl)c1` (stereo not given), the “activity change, negative = inhibition” value is 7.34%.

On to `COc1ccc(CC(N)c2csc(NC(=O)Nc3ccc(C(C)C)cc3)n2)cc1` (stereo not given), for which the “activity change, negative = inhibition” value was -15.8%.

Turning to `CC1(C)OC(=O)C2=C(C[C@@H](C3CC3)O[C@H]2c2ccc(Cl)cc2)O1`, the “activity change, negative = inhibition” value was -6.86%.

In the case of `COc1ccc(C2=NN(c3nc4ccccc4s3)C(=O)C2)cc1`, the Potency was 79.4 µM (active).

Regarding `COc1cccc(CNC(=O)[C@@H]2CCCN2C(=O)[C@@H]2CCCN2C(=O)c2ccccc2)c1`, the “activity change, negative = inhibition” value is -7.07%.

In the case of `CCCCCn1nnnc1C1c2ccccc2C(=O)N1Cc1ccco1` (stereo not given), the “activity change, negative = inhibition” value is 4.16%.

As to `CCC(C)CN1C(=O)CSCC1(C)C(=O)NCc1ccccc1` (stereo not given), the “activity change, negative = inhibition” value is -4.93%.

Take `CCc1oc(-c2ccc(OC)cc2)c(C(=O)OCCCCCO)c1C(C)OCCO` (stereo not given): the “activity change, negative = inhibition” value is -11.4%.

On to `CO[C@@H]1CN(C)C(=O)c2cc(NC(=O)C3CC3)ccc2OC[C@H](C)N(C(=O)CN2CCOCC2)C[C@@H]1C`, for which the “activity change, negative = inhibition” value was -0.664%.

On to `COc1ccc(C2OC(CCc3ccccc3)Cc3[nH]c(=S)[nH]c(=O)c32)cc1` (stereo not given), for which the “activity change, negative = inhibition” value was -21.1%.

Consider `Cc1nccn1-c1ccc(NC(=O)[C@H]2O[C@@H](n3ccc(=O)[nH]c3=O)[C@H](O)[C@@H]2O)cc1`, for which the “activity change, negative = inhibition” value is -7.46%.

Consider `O=C(CCc1ccccc1Cl)Nc1ccc(S(=O)(=O)Nc2nccs2)cc1`, for which the “activity change, negative = inhibition” value is -9.94%.

In the case of `CCCNC(=O)c1cc2c(c(-c3cccc(-c4ccc(C#N)cc4)c3)n1)[C@@H](CCO)N(C(=O)CC)C2`, the “activity change, negative = inhibition” value is -12.9%.

For `O=C(Nc1ccc2c(c1)OCCO2)C1c2ccccc2OCC(=O)N1Cc1ccccn1` (stereo not given), the “activity change, negative = inhibition” value was -12.8%.
